Hits are enriched below; roughly 0.9% of the tested compounds scored in any of these assays.
SRC1 TRFRET art – TR-FRET detection interference compounds, primary screen, artefact control for PPARgamma SRC-1 recruitment agonists, biochemical, TR-FRET emission ratio; AID 1051, 2008; TR-FRET detection artefact counter-screen; stronger effect = higher value; TR-FRET ratio at 8 µM; actives 0.34% (n = 99,000); in the data active = TR-FRET ratio above about 2300
SRC3 TRFRET art – TR-FRET detection interference compounds, artefact control for PPARgamma SRC-3 recruitment agonists, biochemical, TR-FRET ratio. TR-FRET ratio at 8 µM. actives 0.39% (n = 99,000). TR-FRET artefact counter-screen, PPARgamma/SRC-3 format; stronger effect = higher value. AID 1048, 2008
PPARg SRC2 recr – agonists of PPARg-SRC-2 recruitment, primary screen, biochemical, HTS; Peroxisome proliferator-activated receptor gamma (Homo sapiens), P37231; actives 0.34% (n = 200,000); PPARgamma LBD-SRC-2 recruitment; activation, % at 8 µM; in the data active = activation above about 22%;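 note: 0% = vehicle and 100% = reference agonist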
Target sequence (P37231 whole entry, looked up, the tested form may be a part): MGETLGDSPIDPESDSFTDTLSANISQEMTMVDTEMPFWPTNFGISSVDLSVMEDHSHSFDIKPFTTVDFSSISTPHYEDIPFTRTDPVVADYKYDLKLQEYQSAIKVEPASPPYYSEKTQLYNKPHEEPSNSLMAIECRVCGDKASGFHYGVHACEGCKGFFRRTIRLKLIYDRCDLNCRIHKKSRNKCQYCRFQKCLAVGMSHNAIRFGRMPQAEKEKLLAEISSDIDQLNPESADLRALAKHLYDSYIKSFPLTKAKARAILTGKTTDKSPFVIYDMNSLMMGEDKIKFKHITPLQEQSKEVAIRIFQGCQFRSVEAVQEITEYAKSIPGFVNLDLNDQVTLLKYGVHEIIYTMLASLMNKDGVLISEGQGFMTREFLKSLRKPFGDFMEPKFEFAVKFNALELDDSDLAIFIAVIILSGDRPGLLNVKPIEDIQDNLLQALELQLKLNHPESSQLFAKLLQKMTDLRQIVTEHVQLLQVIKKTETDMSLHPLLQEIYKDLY
PPARg SRC3 recr – PPARgamma agonists recruiting SRC-3 coactivator, primary screen, biochemical | actives 0.26% (n = 200,000) | activation, % at 8 µM | biochemical PPARgamma/SRC-3 coactivator recruitment assay | Peroxisome proliferator-activated receptor gamma (Homo sapiens), P37231; in the data active = activation above about 23%;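 note: 0% = DMSO and 100% = reference agonist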
TR-FRET SRC-2 ct – TR-FRET signal artefacts, primary screen, artefact control for PPARgamma SRC-2 agonist project, biochemical. TR-FRET artefact counter-screen; stronger effect = higher value. TR-FRET ratio at 8 µM. actives 0.4% (n = 200,000)
PPARg SRC-1 ag – PPARgamma agonists recruiting SRC-1 coactivator, primary screen, biochemical | Peroxisome proliferator-activated receptor gamma (Homo sapiens), P37231 | PPARgamma-SRC-1 coactivator recruitment biochemical assay | activation, % at 8 µM | actives 0.41% (n = 200,000) | AID 631, 2007; in the data active = activation above about 19%;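 note: 0% = DMSO and 100% = reference agonist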
PPARg SRC2 ag – agonists of PPARgamma SRC-2 coactivator recruitment, confirmation, biochemical, HTS; shares compounds with PPARg SRC3 recr; biochemical SRC-2 recruitment by PPARgamma; activation, % at 8 µM; actives 52% (n = 790); in the data active = activation above about 22%;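 note: 0% = vehicle alone and 100% = reference agonist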
PPARg SRC1 conf – PPARgamma agonists recruiting SRC-1 coactivator, confirmation, biochemical; shares compounds with PPARg SRC3 recr; PPARgamma–SRC-1 coactivator recruitment biochemical assay; activation, % at 8 µM; actives 43% (n = 790); in the data active = activation above about 20%;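 note: 0% = vehicle wells and 100% = reference agonist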
PPARg SRC3 ag – PPARgamma-driven SRC-3 coactivator recruitment agonists, confirmation, biochemical. actives 29% (n = 790). shares compounds with PPARg SRC3 recr. activation, % at 8 µM. biochemical PPARgamma-SRC-3 coactivator recruitment, agonist mode; in the data active = activation above about 24%;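 note: 0% = vehicle wells and 100% = reference agonist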
* hit, by the source's call; nt = not tested or not shown. Cut-off read from the data, not from the text of the source, unless noted: active = TR-FRET ratio above about 2000; inactive = the rest.

SMILES	SRC1 TRFRET art	SRC3 TRFRET art	PPARg SRC2 recr	PPARg SRC3 recr	TR-FRET SRC-2 ct	PPARg SRC-1 ag	PPARg SRC2 ag	PPARg SRC1 conf	PPARg SRC3 ag
C=CCn1c(=S)[nH]c2scc(-c3cccs3)c2c1=O	3938*	3585*	76*	42*	3332*	68*	78*	55*	47*
COc1cc(C(=O)NCCC(C)C)ccc1OCc1ccc(Cl)cc1Cl	1879	1559	14	47*	1605	48*	18	45*	38*
CCN(CC)c1ccc(S(=O)(=O)N(CC)CC)cc1NC(=O)c1cccnc1	1940	1591	5	4	1532	2	nt	nt	nt
Cn1c(=O)cc(SCC(=O)N2CCN(c3ccccc3)CC2)c2ccccc21	nt	nt	47*	40*	2466*	34*	40*	28*	29*
CCOC(=O)Cc1csc(NC(=O)c2csc(C)c2)n1	nt	nt	14	-3	1419	-2	nt	nt	nt
CC(C)=Cc1oc2ccc([N+](=O)[O-])cc2c1N1CC(C)OC(C)C1 (stereo not given)	1890	1526	8	-4	1533	4	nt	nt	nt
COc1ccc2nc(SCc3cccnc3)c(C#N)cc2c1	nt	nt	9	69*	1517	83*	53*	42*	33*
COc1ccc2c(c1)oc(=O)c1c3ccccc3[nH]c21	4961*	3944*	56*	41*	3710*	48*	44*	33*	27*
CN1CCN(CCCNC(=O)c2ccc3c(c2)N(Cc2ccccc2)CCS3)CC1	nt	nt	-1	-6	1689	3	nt	nt	nt
CN(C)CCCN1C(=O)C(O)=C(C(=O)c2cc3ccccc3o2)C1c1ccccc1 (stereo not given)	nt	nt	73*	90*	3299*	53*	70*	50*	45*
Cc1onc(-c2ccccc2Cl)c1C(=O)Nc1nnc(-c2ccc(Br)cc2)s1	nt	nt	28*	25	2175*	29*	32*	18	20
O=C(O)C1C2C=CC3(CN(Cc4ccncc4)C(=O)C13)O2 (stereo not given)	2083	1685	8	-1	1572	9	nt	nt	nt
C=CCCCCCCCC(=O)OC	1995	1763	13	5	1655	22*	5	4	2
O=c1c2oc3ccccc3c2ncn1Cc1cccc(Cl)c1	1630	1540	-2	0	1416	3	nt	nt	nt
Cc1cc(NC(=O)CSc2ccc(-c3nc4cc(C)c(C)cc4[nH]3)cn2)no1	nt	nt	-9	-16	1545	2	nt	nt	nt
Cc1ccccc1NC(=S)N(CCCN1CCCCC1)Cc1ccco1	1866	1580	-4	0	1704	-4	nt	nt	nt
COc1ccc(Cl)cc1-c1n[nH]c(=S)o1	nt	nt	104*	119*	3750*	57*	72*	50*	49*
COCCCNc1nc(SCc2ccccc2)nc2sc3c(c12)CCC3	nt	nt	-6	5	1553	2	nt	nt	nt
CCOc1ccc(CNc2ccc(N3CCCC3)cc2)cc1	nt	nt	29*	22	1770	12	11	5	6
O=C(/C=C/c1ccccc1)C1=C(O)C(=O)N(CCO)C1c1ccc2c(c1)OCO2 (stereo not given)	1840	1639	3	4	1481	0	nt	nt	nt
S=c1[nH]nc(-c2cccnc2)o1	nt	nt	13	12	1625	17	nt	nt	nt
CCOC(=O)c1c(NC(=S)Nc2ccc(OC)cc2)sc2c1CCC2	1583	1631	8	1	1599	0	nt	nt	nt
O=C1NN(c2ccccc2)C(=O)/C1=C/c1ccc(Sc2cccc3ccccc23)o1	2739*	2511*	39*	18	2448*	30*	25*	19	19
COCCCNc1nnc(Cc2ccccc2)c2ccccc12	1985	1742	3	2	1694	6	nt	nt	nt
COc1cccc(C2C(C(=O)c3cc4cccc(OC)c4o3)=C(O)C(=O)N2c2cc(C)on2)c1OC (stereo not given)	nt	nt	35*	45*	2236*	33*	41*	28*	26*
SMILES	SRC1 TRFRET art	SRC3 TRFRET art	PPARg SRC2 recr	PPARg SRC3 recr	TR-FRET SRC-2 ct	PPARg SRC-1 ag	PPARg SRC2 ag	PPARg SRC1 conf	PPARg SRC3 ag
Cc1ccc(C)n1-c1ccc(-c2nnc3n2CCCCC3)s1	nt	nt	11	12	1802	27*	23*	22*	14
CC(=O)C1=C(O)C(=O)N(CCc2c[nH]c3ccccc23)C1c1cccc(O)c1 (stereo not given)	nt	nt	-1	-3	1589	-6	nt	nt	nt
CC1(C)OC(=O)C(=Cc2ccc(-c3ccc(S(N)(=O)=O)cc3)o2)C(=O)O1	1707	1686	-5	-1	1382	-2	nt	nt	nt
O=C(c1ccc2c(c1)OCO2)N1CCN(c2ccccc2)CC1	nt	nt	13	26*	1552	4	1	3	3
COC(=O)c1sccc1NC(=O)c1cc(-c2cccc(C)c2)nc2ccccc12	nt	nt	26*	13	2058*	9	2	5	2
COC(=O)c1sc(N2C(=O)c3oc4ccccc4c(=O)c3C2c2cccs2)nc1C (stereo not given)	nt	nt	-2	-2	1363	-6	nt	nt	nt
CCN(CC)S(=O)(=O)c1cc(NC(=O)COC(=O)c2ccc(NC(=O)CC#N)cc2)ccc1C	1730	1545	-2	6	1465	13	nt	nt	nt
COc1ccc(-c2cn3c(C)c(C(=O)Nc4cc(NC(C)=O)ccc4OC)sc3n2)cc1	nt	nt	39*	47*	2510*	23*	41*	34*	25*
N#CC(c1nc2ccccc2nc1N1CCCC1)S(=O)(=O)c1ccccc1 (stereo not given)	nt	nt	-6	-8	1401	10	nt	nt	nt
CCCCCc1cc(O)c2c(C)cc(=O)oc2c1	nt	nt	14	21	1926	19*	16	7	12
O=Nc1c(O)[nH]c2ccc(F)cc12	1901	1717	5	7	1591	3	nt	nt	nt
O=C(Cc1ccccc1)Nc1nnc(-c2ccco2)s1	nt	nt	31*	37*	2292*	37*	31*	24*	18
CCN(C(=O)c1ccco1)c1nc(CC(=O)Nc2ccc(Cl)cc2)cs1	nt	nt	-6	4	1541	-2	nt	nt	nt
Brc1ccc(-c2nn3c(-c4ccco4)nnc3s2)o1	nt	nt	99*	115*	3538*	75*	76*	52*	53*
N#Cc1cc2ccccc2nc1SCC(=O)Nc1ccc(S(=O)(=O)N2CCCC2)cc1	nt	nt	13	7	3014*	19*	5	4	3

Screening results deposited in PubChem BioAssay by The Scripps Research Institute Molecular Screening Center.
